Structures are written as SMILES. The campaign covered roughly 300,000 compounds. About 37,000 (12%) were called active. Cut-off read from the data, not from the text of the source: active = max response mostly above about 13% (no sharp cut-off); inactive = mostly below about 14%. The full list was thinned out, with actives kept by preference.

This assay in a line: Cycloheximide Counterscreen for Small Molecule Inhibitors of Shiga Toxin. Note: read at 38.3 µM for the half of the compounds with a filed dose; 0% is about no effect. The note with it: cell reporter, cycloheximide protein synthesis inhibition counterscreen; active compounds read high. In general terms: Counterscreens check selectivity or assay interference.
As for `CCCOc1ccc(C(=O)NCCc2ccccc2)cc1`, the max response was 27% (active).
To `O=C(Nc1ccon1)c1cccc(Cl)c1` belongs 8.4% (inactive).
To `CCCC(=O)Nc1ccc2c(c1)nc(CCNC(=O)c1ccco1)n2C` belongs -0.909% (inactive); to `Cc1nc(C)c(C(=O)Nc2cccc(C)c2C)o1`, -2.15% (inactive); to `CCC(C(=O)OCC(=O)Nc1ccc(C(=O)Nc2ccc(OC)cc2)cc1)c1ccccc1` (configuration not stated), 11.5% (inactive).
The value for `Cc1cccc(OCCC(=O)Nc2ccccc2C(N)=O)c1` was 12.6% (inactive); that for `Oc1ccc(N=Cc2sc3ccccc3c2Cl)cc1` was 25.7% (active); that for `COc1cccc(CNC(=O)c2n[nH]c3ccccc23)c1` was 27.4% (inactive).
Turning to `Cn1cc(CCC(=O)N2CCCC(C(=O)c3ccc(C(C)(C)C)cc3)C2)cn1` (configuration not stated), the max response is 7.09% (inactive).
As for `Cc1oc(-c2ccccc2Cl)[n+]([O-])c1C`, the max response is -1.24% (inactive).
To `CC1C(=O)N(Cc2ccccc2)c2ccccc2N1C(=O)c1ccccc1` (configuration not stated) belongs 5.44% (inactive).
To `NS(=O)(=O)c1ccc(CCNC(=O)Nc2ccc(Cl)cc2)cc1` belongs 11% (inactive).
The value for `CCn1c(CNc2ccc(OC)cc2)nnc1SCC(=O)c1ccc(OC)cc1` was 25.8% (active); that for `COCCCNC(=O)CNC(=O)c1nn(-c2ccc(OC)cc2)c(=O)c2ccccc12` was -1.37% (inactive).
For `COc1ccccc1OCC(O)CN1CCOCC1` (configuration not stated), the max response is -1.33% (inactive).
In the case of `CC(=O)Nc1ccc(S(=O)(=O)Oc2ccc(Br)cc2C(=S)N2CCOCC2)cc1`, the max response is -3.27% (inactive).
With `COc1ccc(C(=O)COC(=O)Cn2cnc3c2c(=O)n(C)c(=O)n3C)c(OC)c1`, the max response is -1.6% (inactive).
To `COC(=O)c1ccccc1NC(=O)Cc1ccccc1OC` belongs -2.67% (inactive); to `CCOc1ccccc1C(=O)NC1CC2CCCC(C1)N2Cc1ccccc1` (configuration not stated), -3.26% (inactive).
The value for `Cc1cccc(NS(=O)(=O)c2ccc([N+](=O)[O-])cc2)n1` was -1.49% (inactive); that for `CC(=O)Nc1ccc(C(=O)/C=C/c2ccc[nH]2)cc1` was 49.8% (active).
As to `COc1ccc(/C(C)=N/NC(=O)c2ccc3nc[nH]c3c2)cc1`, the max response is -2.63% (inactive).
To `Cc1cc(F)ccc1NC(=O)C(C)n1c2ccccc2c2nc(=O)cc(C)n21` (configuration not stated) belongs -0.783% (inactive); to `CN(C(=O)CCn1c(=S)oc2ccccc21)C1CCCCC1`, 3.76% (inactive); to `C#CCNc1ccc(C(=O)OCC)cc1`, 31.8% (active).
To `CN(CC(=O)Nc1ccc(N2CCOCC2)cc1)CC(=O)Nc1ccccc1[N+](=O)[O-]` belongs -1.06% (inactive); to `CN(C)c1ccc(/C=C/C(=O)c2ccc(C(C)(C)C)cc2)cc1[N+](=O)[O-]`, 9.22% (inactive).
To `O=C(COC(=O)c1ccc(F)cc1)NCCCc1ccccc1` belongs -9.6% (inactive).
Turning to `Cc1c(Cl)cccc1NC(=O)NCc1ccc(C)n1C`, the max response is -4% (inactive).
`Cc1ccc(NC(=O)NC(=O)c2ccccc2)cc1F`: the max response was 25.9% (active).
For the molecule `N#CC(C#N)=Cc1cc(O)c(O)c([N+](=O)[O-])c1`, the max response was 37% (active).
Regarding `Cc1cccc(N2CCN(C(=O)c3cnn4c(C(F)F)cc(-c5ccccc5)nc34)CC2)c1C`, the max response is -1.97% (inactive).
To `Cc1cc(NC(=O)CSc2nnnn2-c2ccc(F)cc2)no1` belongs -1.5% (inactive); to `COc1cccc(Nc2ncccc2C(=O)O)c1`, 48% (active).
To `COc1ccc(N2CCN(C(=O)CCc3nc(-c4ccc(C)cc4)no3)CC2)cc1` belongs -3.69% (inactive); to `CC1=CC(C)(C)NC(=S)N1c1ccccc1`, -0.571% (inactive).
The value for `Cn1nccc1NS(=O)(=O)c1ccc(F)cc1` was 162% (active); that for `c1ccc(CCc2nc(-c3ccncc3)no2)cc1` was 30.3% (active).
As to `Brc1ccc2c(c1)[C@H]1OCC[C@H]1[C@@H](c1cccs1)N2`, the max response is 8.72% (inactive).
To `CC(=O)c1cccc(NC(=O)COc2ccc(S(=O)(=O)N3CCOCC3)cc2)c1` belongs 0.879% (inactive); to `Cc1ccc(NC(=O)CSc2nn3c(=O)c(C)nnc3s2)cc1Cl`, 8.05% (inactive).
The value for `Cc1ccccc1CN1C(=O)c2ccccc2Sc2ccc(C(=O)NCCCN3CCOCC3)cc21` was -3.67% (inactive); that for `COCCNC(=O)COc1ccccc1C` was 0.731% (inactive); that for `CS(=O)(=O)N1CCN(c2cccc(Cl)n2)CC1` was -1.63% (inactive).
`CC(C)c1ccc(OCC(=O)N2CCCN(C)CC2)cc1`: the max response is 14.8% (inactive).
The value for `COc1ccccc1OCc1nnc(SCC(N)=O)n1-c1ccccc1` was 7.05% (inactive); that for `CC(NC(=O)CCC(=O)N1CCN(S(=O)(=O)c2ccc(Cl)cc2)CC1)c1ccccc1` (configuration not stated) was 4.89% (inactive); that for `O=C(NC1CCCCCCC1)c1cccs1` was 34% (active).
To `CCOc1ccc(-n2c(SCC(=O)Nc3cc(C(=O)O)ccc3Cl)nc3ccccc3c2=O)cc1` belongs -4.94% (inactive).
The value for `Cc1cc2c(cc1S(=O)(=O)CCC(=O)NCc1ccccc1)OCC(=O)N2` was -1.02% (inactive).
As for `CCC(=O)c1cn(CCOc2ccccc2OC)c2ccccc12`, the max response was 3.68% (inactive).
To `COc1ccccc1/C=C/C(=O)NC1CC2CCC1C2` (configuration not stated) belongs 14.3% (active); to `O=C(Nc1ccc(F)cc1)N1CCN(c2ccc(F)cc2)CC1`, 1.7% (inactive).
To `N/C(=N\OC(=O)CCc1ccccc1)c1ccc(Cl)cc1` belongs 24.7% (active); to `C/C(=N\NC(=O)c1cc(-c2ccc(O)cc2)nc2ccccc12)c1cccnc1`, 17% (inactive).
With `Cc1ccc(Cn2cc(C(=O)NN)c(=O)c3ccc(F)cc32)cc1`, the max response is -3.85% (inactive).
As to `Oc1ccc(Br)cc1C=Nc1ccc2[nH]ncc2c1`, the max response is -2.62% (inactive).
The value for `Cc1ccc(-c2nnc(SCC(=O)N/N=C/c3cccs3)n2-c2ccc(C)cc2)cc1` was -2.1% (inactive).
The value for `O=C(Cc1nc2ccccc2[nH]c1=O)c1ccc(Cl)cc1` was 49.5% (active); that for `Cc1[nH]n(-c2ccc(Cl)cc2)c(=O)c1/C=N/n1c(C)nc2ccccc2c1=O` was -2.58% (inactive).
To `O=C(CCc1ccccc1)NNC(=O)COc1ccc(Cl)cc1` belongs 0.663% (inactive); to `Cc1ccc(-c2cccc([C@H]3[C@@H]4C=CC[C@@H](C)[C@@H]4C(=O)N3Cc3ccccc3)c2)cc1`, 2.34% (inactive); to `Cc1ccc(C2CCN(C(=S)Nc3cccc(Cl)c3)C2)cc1` (configuration not stated), 23.2% (active).
As to `O=C1CSC(c2cccc(F)c2)N1c1ccc(O)cc1` (configuration not stated), the max response was -1.44% (inactive).
To `Oc1ccc(-c2csc(Nc3cccnc3)n2)cc1` belongs 33.7% (active); to `Cn1c(=O)[nH]c(=O)c2c1nc(N1CCN(CCO)CC1)n2CCSc1nc2ccccc2s1`, -5.89% (inactive); to `NC(=O)Cn1cc(/C=N\NS(=O)(=O)c2ccccc2)c2ccccc21`, -1.04% (inactive).
To `CN1CCN(CCCCOc2cccc3ccccc23)CC1` belongs 2.51% (inactive); to `O=C(Nc1ccccc1C(=O)N1CCCCCC1)c1ccccc1Cl`, -3.34% (inactive).
The value for `CCN(CC)CCCNC(=O)c1ccc2c(=O)n(Cc3ccc4c(c3)OCO4)c(=S)[nH]c2c1` was 5.61% (inactive); that for `O=C(CCN1C(=O)c2ccccc2C1=O)Nc1cccc(F)c1` was -3.51% (inactive); that for `Nc1nc(SCc2cccc(Br)c2)n[nH]1` was 0.308% (inactive).
As for `CS(=O)(=O)N(Cc1ccccc1Cl)c1ccc(C(=O)NCc2cccnc2)cc1`, the max response was -1.15% (inactive).
To `CN(CC(=O)NCc1ccc(Cl)cc1)S(=O)(=O)c1cccs1` belongs 10.2% (active); to `CCc1ccc(/C=N/NC(=O)c2nnn(-c3nonc3N)c2CN2CCc3ccccc32)cc1`, 1.36% (inactive); to `Cc1cccc(C(=O)Nc2ccccc2C(=O)NCc2cccnc2)c1`, -1.87% (inactive).
The value for `COc1ccc(NC(=O)c2sc3nc(C)nc(N4CCN(c5ccccn5)CC4)c3c2C)c(OC)c1` was -5.96% (inactive); that for `Cc1ccc(-n2c(C)cc(C(=O)CSc3nnc4ccccn34)c2C)cc1` was 39.3% (active).
To `COc1ccc(S(=O)(=O)NCC(=O)NC2CC2)cc1OC` belongs -2.51% (inactive).
As for `Cc1cc(C)nc(NC(=O)/C=C/c2ccc(Cl)cc2)n1`, the max response was 17.8% (active).
The value for `COc1ccc(/C=C2/C(=O)OCc3cc(OC)c(OC)cc32)c(OC)c1` was -1.45% (inactive); that for `COc1ccc(/C=C(\NC(=O)c2ccccc2)C(=O)NCCN2CCOCC2)cc1OC` was -1.94% (inactive).
The value for `Cc1cccc(N2CCN(C(=O)COCc3cc(-c4ccc5c(c4)OCO5)on3)CC2)c1C` was 13.7% (inactive).
With `CCOC(=O)C(=CNc1cccc(C)n1)C(=O)OCC`, the max response was 11.4% (inactive).
The value for `O=S(=O)(c1ccccc1)N1CN(Cc2ccc(F)cc2)c2nc3ccccc3nc21` was 19.8% (active); that for `COC(=O)c1ccccc1NC(=O)C1CCN(C(=O)N2CCOc3ccccc32)CC1` was 0.401% (inactive); that for `O=c1[nH]nc(SCCS(=O)(=O)c2ccc(F)cc2)n1-c1ccccc1C(F)(F)F` was -1.24% (inactive).
To `Cc1ccc(OCC(=O)Nc2ccc(C(=O)O)cc2NC(=O)COc2ccc(C)c(C)c2)cc1C` belongs 7.55% (inactive).
To `Oc1c(Br)cccc1/C=N/Nc1c(F)c(F)c(F)c(F)c1F` belongs 6.05% (inactive).
Take `O=C(COC(=O)Cc1ccccc1)Nc1ccc(F)cc1`: the max response was -1.31% (inactive).
`O=C(/C=C/c1c(F)cccc1Cl)Nc1nn[nH]n1`: the max response was -1.57% (inactive).
Turning to `CCOc1ccc(N(CC(=O)NCCc2ccc(F)cc2)S(=O)(=O)c2ccccc2)cc1`, the max response is 0.706% (inactive).
The value for `N[C@@H](Cc1ccccc1)C(=O)N1CCC(C(=O)NCC(=O)Nc2ccc(F)cc2)CC1` was 10.8% (inactive); that for `CC(C)n1c(CN2CCN(Cc3ccccc3)CC2)nc2ccccc21` was -2.09% (inactive); that for `CS(=O)(=O)c1ccc2nnn(OCC(=O)Nc3cccc(C#N)c3)c2c1` was -3.01% (inactive).
To `Cc1ccc(C)c(-n2nnnc2SCC(=O)c2c(N)n(C)c(=O)n(C)c2=O)c1` belongs -2.92% (inactive); to `CNS(=O)(=O)c1ccc(NC(=O)Nc2ccc3c(c2)OCO3)cc1`, 46.9% (active).

The record behind these values is PubChem BioAssay AID2314 (National Center for Advancing Translational Sciences (NCATS), 2010).
